A selection: hits, their analogues and other compounds. The true share with any hit is near 9.4%.
FLuc counter: firefly luciferase modulation, counter-screen for miR-21 project. P08659. purified FLuc, Km substrates, luminescence inhibition. Potency, µM (doses to about 57.5 µM), without a hit: at the top dose activity change, negative = inhibition, most hits filed as inhibitors. 6.9% of 360,000 active. AID 588342;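 further: plate controls were vehicle for no effect and reference inhibitor for full effect; nearly all actives have a fitted effect of over 55% in size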
Target sequence (P08659 whole entry, looked up): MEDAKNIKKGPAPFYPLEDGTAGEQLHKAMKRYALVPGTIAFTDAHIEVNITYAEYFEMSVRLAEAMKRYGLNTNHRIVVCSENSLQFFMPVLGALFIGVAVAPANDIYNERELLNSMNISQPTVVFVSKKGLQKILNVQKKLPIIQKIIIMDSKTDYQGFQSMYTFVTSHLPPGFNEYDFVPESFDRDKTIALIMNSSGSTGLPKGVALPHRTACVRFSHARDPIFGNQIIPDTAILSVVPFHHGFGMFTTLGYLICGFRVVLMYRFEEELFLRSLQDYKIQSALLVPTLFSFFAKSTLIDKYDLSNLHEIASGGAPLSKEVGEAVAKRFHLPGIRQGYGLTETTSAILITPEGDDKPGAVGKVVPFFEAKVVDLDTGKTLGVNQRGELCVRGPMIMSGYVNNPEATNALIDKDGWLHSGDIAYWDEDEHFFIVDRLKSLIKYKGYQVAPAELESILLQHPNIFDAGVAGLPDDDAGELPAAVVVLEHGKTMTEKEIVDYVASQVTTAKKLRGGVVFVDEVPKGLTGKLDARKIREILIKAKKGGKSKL
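Purified P. pyralis luciferase (10nM final) with 10uM D-luciferin and 10uM ATP (Km levels) in 50mM Tris acetate pH 7.5, 10mM Mg acetate, 0.01% Tween-20, 0.05% BSA; qHTS 6-point titration, ~60 µM downward; luminescence read.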
NPC1 promoter act: NPC1 promoter activation | AID 485313 | Potency, µM (doses to about 9.22 µM), for inactives: at the highest dose activation, most hits filed as activators | Huh7 NPC1 promoter luciferase reporter, 24 h | 2.4% of 320,000 active; further: % of control where 0% means no effect; nearly all actives have a fitted effect of over 60% in size
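Luciferase expression driven by the NPC1 promoter was measured in stably transfected Huh7 cells after a 24 h compound incubation, using a luciferase reagent and a luminescence read.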
SMN2 splice enh: SMN2 splice variant enhancement; 2.8% of 210,000 active; Potency, µM (titrated, usually from 46.1 µM), for inactives: at the highest dose activity change, positive = activation, actives largely listed as activators; HEK293 SMN2-luciferase splicing reporter, luminescence, 30-36 h; further: % of control where 0% means no effect; nearly all actives have a fitted effect of over 55% in size
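qHTS luciferase splicing reporter: luminescence rises when SMN2 exon 7 is included in transfected HEK293 cells. Compound exposure lasted 30-36 h at 37C, with 4.5 mM final sodium butyrate as control, followed by a ONE-Glo read.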
ELG1 genotox: genotoxicity induction in ELG1-luciferase HEK293T cells; HEK293T ELG1-luciferase reporter, luminescence, 16 h; Potency, µM (titrated, usually from 46 µM), for the others: top-dose activity change, positive = activation, hits mostly activators; 1.3% of 330,000 active; further: % of control where 0% means no effect; nearly all actives have a fitted effect of over 60% in size
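Genotoxic stress is detected as increased luminescence from luciferase-tagged ELG1 in HEK293T cells, measured with ONE-Glo after a 16 hr treatment at 37 °C.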
Rab9 promoter act: activates the Rab9 promoter | 2.8% of 320,000 active | AID 485297 | Huh7 Rab9 promoter-luciferase reporter, luminescence, 24 h | Potency, µM (titrated, usually from 9.22 µM), for inactives: top-dose activation, negative = inhibition, actives largely listed as activators; further: % of control where 0% means no effect; nearly all actives have a fitted effect of over 60% in size
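Huh7 cells stably carrying a Rab9 promoter-luciferase reporter, 1500 cells per well in OP-MEM I with 10% FBS, treated with compound 24 hours at 37C. Luciferase activity read by luminescence after 10 minutes with Amplite reagent.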
ELG1 DNA repair: blocks ELG1-dependent DNA repair in HEK293T cells | HEK293T ELG1-luciferase reporter, luminescence, 16 h; DNA damage induced by 5-fluorouridine | Potency, µM (series often up to 46.1 µM), without a hit: at the top dose activity change, negative = inhibition, most hits filed as inhibitors | 2.3% of 330,000 active; further: on the % scale 0 is the no-effect control and ±100 the full control effect; nearly all actives have a fitted effect of over 55% in size
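HEK293T cells expressing luciferase-tagged ELG1 (2,000/well) received 5-Fluorouridine plus compound or DMSO for 16 hr at 37 °C. Luciferase was read by ONE-Glo luminescence after 30 min at room temperature.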
ELG1 FLuc counter: luciferase inhibition in cell-free luciferin readout for ELG1 hits | shares compounds with ELG1 DNA repair | cell-free firefly luciferase luminescence counter-screen, ViewLux | Potency, µM (titrated, usually from 46.1 µM), inactives show top-dose activity change, negative = inhibition, usual class: inhibitors | 3% of 350 active; further: on the % scale 0 is the no-effect control and ±100 the full control effect
ELG1-Luc inh: inhibits ELG1-dependent DNA repair in HEK293T cells, confirmed | Potency, µM (series often up to 46.1 µM), for inactives: at the highest dose activity change, negative = inhibition, usual class: inhibitors | HEK293T ELG1-luciferase levels, luminescence; cells co-treated with 5-fluorouridine | 68% of 670 active | shares compounds with ELG1 DNA repair | AID 624248; further: on the % scale 0 is the no-effect control and ±100 the full control effect; nearly all actives have a fitted effect of over 55% in size
ELG1-Luc MMS: inhibits ELG1-dependent repair under MMS stimulation in HEK293T cells. Potency, µM (series often up to 46.1 µM), for the others: at the highest dose activity change, negative = inhibition, actives largely listed as inhibitors. shares compounds with ELG1 DNA repair. HEK293T luciferase-tagged ELG1 level, MMS stimulated. 53% of 670 active; further: on the % scale 0 is the no-effect control and ±100 the full control effect; nearly all actives have a fitted effect of over 60% in size
ELG1 5-FU: confirmation of ELG1 repair inhibitors: viability with 5FU; shares compounds with ELG1 DNA repair; cell viability with 5-FU, ELG1-dependent repair; Potency, µM (series often up to 46.1 µM), for the others: top-dose activity change, negative = viability loss, most hits filed as cytotoxic; 670 tested, under 10 active;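 further: ELG1-luc HEK293T cells cotreated with 5-fluorouridine at 10 µM final; viability measured 16 h after compound addition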
ELG1 MMS viab: confirmation of ELG1 repair inhibitors: viability with MMS; shares compounds with ELG1 DNA repair; Cell viability with MMS, ELG1-dependent DNA repair; Potency, µM (doses to about 46.1 µM), inactives show top-dose activity change, negative = viability loss, usual class: cytotoxic; AID 624251; 33% of 670 active;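 further: ELG1-luc HEK293T cells co-treated with 10 µM MMS; viability read 16 h after compound addition; on the % scale 0 is the no-effect control and ±100 the full control effect; nearly all actives have a fitted effect of over 60% in size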
Cell viab unstim: affects unstimulated cell viability, ELG1 hit counter-screen | AID 624252 | 8% of 900 active | cell viability counter-screen, unstimulated, luminescence | shares compounds with ELG1 DNA repair | Potency, µM (titrated, usually from 45.9 µM), inactives show top-dose activity change, negative = loss of viability, hits mostly cytotoxic;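 further: compound exposure lasted 16 hours before reading; on the % scale 0 is the no-effect control and ±100 the full control effect; nearly all actives have a fitted effect of over 55% in size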
FLuc enzyme: counter-screen for ELG1 repair inhibitors: firefly luciferase inhibition; shares compounds with ELG1 DNA repair; purified firefly luciferase, luminescence counter-screen; Potency, µM (titrated, usually from 57.5 µM), inactives show at the highest dose activity, negative = inhibition, most hits filed as inhibitors; 10% of 350 active; AID 624253; further: on the % scale 0 is the no-effect control and ±100 the full control effect
An asterisk follows results filed as active; ? = inconclusive; . = no result shown; [ ] = dose if it differs, or a comment. The call rests on the fitted dose curve; in most records, active means well fitted curve in the direction sought with a large enough effect; inconclusive means small, poorly fitted or top-dose-only effect, or another doubt; inactive means no such curve, though single readings can be large; an effect the other way counts as inactive or inconclusive. Potency means the concentration at half of the fitted maximal effect.

SMILES | FLuc counter | NPC1 promoter act | SMN2 splice enh | ELG1 genotox | Rab9 promoter act | ELG1 DNA repair | ELG1 FLuc counter | ELG1-Luc inh | ELG1-Luc MMS | ELG1 5-FU | ELG1 MMS viab | Cell viab unstim | FLuc enzyme
CCCc1nn(C)c(C(=O)Nc2ccc(CC)cc2)c1Cl | ? | 1% | 5% | 1% | 1% | ? | . | . | . | . | . | . | .
O=C(NC1CCCCCCC1)c1cc(COc2ccc3ncccc3c2)on1 | -19% | -34% | -61% | -12% | -39% | 1.6µM* | -12% | 18µM* | 1.1µM* | -3% | 1.4µM* | ? | ?
COCCNC(=O)c1cn(C)c2ccc(S(=O)(=O)N3CCCCC3)cc2c1=O | 1% | -6% | . | -14% | -4% | 2.9µM* | . | ? | ? | -2% | -15% | ? | .
O=C1c2ccccc2N2C(=O)c3ccccc3[C@H]2N1c1ccccc1 | -2% | -2% | -24% | -15% | 1% | ? | -9% | 20µM* | ? | 3% | -17% | -12% | -1%
C/C(=N/O)c1ccccn1 | 0% | 2% | 7% | -2% | -3% | -5% | . | . | . | . | . | . | .
Cc1cc([N+](=O)[O-])nn1CC(=O)N1c2ccccc2CC1C (centres undefined) | 1% | -1% | -5% | 1% | -6% | 10% | . | . | . | . | . | . | .
Cc1ncoc1C(=O)NC1CCCc2c1cnn2-c1ccc(C(C)(C)C)cc1 (centres undefined) | -23% | -26% | . | 9% | -34% | 1.3µM* | . | ? | 0.79µM* | -6% | 0.79µM* | 8.9µM* | .
COc1ccc(CCN2C(=O)CSC2=Nc2ccc(C(C)C)cc2)cc1OC | 0% | -27% | . | -7% | -34% | 4.1µM* | . | 25µM* | 2.5µM* | ? | 2µM* | 16µM* | .
Cc1ccc(Cn2ccc(NC(=O)c3nn(C)cc3[N+](=O)[O-])n2)cc1 | -6% | 7% | 0% | -3% | -1% | ? | . | ? | ? | -1% | 0% | -7% | .
